Test results: the supplement of paper PMC8728848
This excerpt belongs to a sample that is enriched for the strongest signals.

Columns and labels:
Assay in all cases: glycan array binding signal (z-score within array); higher = stronger binding
Settings in all cases: glycan notation: IUPAC condensed, linker removed
[1] = biological target: Gal3S(b1-4)[Fuc(a1-3)]GlcNAc6S
How it was run: (§1)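 Glycan array data came from 3228 arrays in the Consortium for Functional Glycomics database, and only arrays with an available protein sequence were kept. Glycan names were put into IUPAC-condensed notation, and columns mapping to the same glycan were averaged. The binding signal is a within-array Z-score, averaged across arrays of one protein sequence run at different concentrations or buffers and across linkers. A negative Z-score can be read as non-binding.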

Gal3S6S(b1-4)GlcNAc6S = biological target: Gal3S6S(b1-4)GlcNAc6S
How it was run: as §1

Gal6S(b1-3)GlcNAc6S = biological target: Gal6S(b1-3)GlcNAc6S
How it was run: as §1

GalNAc(b1-3)Gal = biological target: GalNAc(b1-3)Gal
How it was run: as §1

GalNAc(b1-4)GlcNAc = biological target: GalNAc(b1-4)GlcNAc
How it was run: as §1

Glc(a1-6)Glc(a1-6)Glc = biological target: Glc(a1-6)Glc(a1-6)Glc
How it was run: as §1

[2] = biological target: GlcNAc(b1-2)[GlcNAc(b1-4)]Man(a1-3)[GlcNAc(b1-4)][GlcNAc(b1-2)[GlcNAc(b1-6)]Man(a1-6)]Man(b1-4)GlcNAc(b1-4)[Fuc(a1-6)]GlcNAc
How it was run: as §1

[3] = biological target: GlcNAc(b1-2)[GlcNAc(b1-6)]Man(a1-6)[GlcNAc(b1-2)Man(a1-3)]Man(b1-4)GlcNAc(b1-4)[Fuc(a1-6)]GlcNAc
How it was run: as §1

GlcNAc(b1-3)Fuc = biological target: GlcNAc(b1-3)Fuc
How it was run: as §1

[4] = biological target: GlcNAc(b1-3)Gal(b1-4)GlcNAc(b1-3)Gal(b1-4)GlcNAc(b1-2)[GlcNAc(b1-3)Gal(b1-4)GlcNAc(b1-3)Gal(b1-4)GlcNAc(b1-6)]Man(a1-6)[GlcNAc(b1-3)Gal(b1-4)GlcNAc(b1-3)Gal(b1-4)GlcNAc(b1-2)Man(a1-3)]Man(b1-4)GlcNAc(b1-4)[Fuc(a1-6)]GlcNAc
How it was run: as §1

[5] = biological target: GlcNAc(b1-3)Gal(b1-4)GlcNAc(b1-3)Gal(b1-4)GlcNAc(b1-3)Gal(b1-4)GlcNAc(b1-3)Gal(b1-4)GlcNAc(b1-2)Man(a1-3)[GlcNAc(b1-3)Gal(b1-4)GlcNAc(b1-3)Gal(b1-4)GlcNAc(b1-3)Gal(b1-4)GlcNAc(b1-3)Gal(b1-4)GlcNAc(b1-2)Man(a1-6)]Man(b1-4)GlcNAc(b1-4)GlcNAc
How it was run: as §1

[6] = biological target: Man(a1-2)Man(a1-6)[Man(a1-3)]Man(a1-6)[Man(a1-2)Man(a1-2)Man(a1-3)]Man
How it was run: as §1

[7] = biological target: Man(a1-3)[Man(a1-6)]Man(a1-6)[Man(a1-3)]Man(b1-4)GlcNAc(b1-4)GlcNAc
How it was run: as §1

Man(a1-6)Man = biological target: Man(a1-6)Man
How it was run: as §1

[8] = biological target: Neu5Ac(a2-3)Gal(b1-3)GlcNAc(b1-6)GalNAc
How it was run: as §1

[9] = biological target: Neu5Ac(a2-3)Gal(b1-3)[Fuc(a1-4)]GlcNAc
How it was run: as §1

[10] = biological target: Neu5Ac(a2-3)GalNAc(b1-4)GlcNAc
How it was run: as §1

[11] = biological target: Neu5Ac(a2-3)[GalNAc(b1-4)]Gal(b1-4)GlcNAc(b1-3)GalNAc
How it was run: as §1

[12] = biological target: Neu5Ac(a2-6)Gal(b1-4)GlcNAc(b1-2)Man
How it was run: as §1

[13] = biological target: Neu5Ac(a2-6)Gal(b1-4)GlcNAc(b1-2)Man(a1-3)Man(b1-4)GlcNAc(b1-4)GlcNAc
How it was run: as §1

[14] = biological target: Neu5Ac(a2-6)Gal(b1-4)GlcNAc(b1-2)Man(a1-6)[GlcNAc(b1-2)Man(a1-3)]Man(b1-4)GlcNAc(b1-4)GlcNAc
How it was run: as §1

[15] = biological target: Neu5Ac(a2-6)Gal(b1-4)GlcNAc(b1-2)Man(a1-6)[Man(a1-3)]Man(b1-4)GlcNAc(b1-4)GlcNAc
How it was run: as §1

[16] = biological target: Neu5Ac(a2-6)Gal(b1-4)GlcNAc(b1-3)GalNAc
How it was run: as §1

[17] = biological target: Neu5Ac(a2-6)GlcNAc(b1-4)GlcNAc(b1-4)GlcNAc
How it was run: as §1

B1: FimA-N3 (Actinomyces oris) (protein)
chain: MHHHHHHSSGVDLGTENLYFQSNAGLQGAQFQLYKAKNAYANTCSNEKEGAPIAINGQTTLTTDAQGAIDIKGLFISDSIDGADRDNQVNAMERCYVLVETKAPAGYVLPAGNGAATPVKVKAGEETTDN
Q: Which “glycan array binding signal (z-score)” value [1] does the source give for B1 here?
A: 4.34

Q: And the “glycan array binding signal (z-score)” value (Gal3S6S(b1-4)GlcNAc6S)?
A: -0.339

Q: What about the “glycan array binding signal (z-score)” value (Gal6S(b1-3)GlcNAc6S) of the same binder?
A: -0.446

Q: And the “glycan array binding signal (z-score)” value (GalNAc(b1-3)Gal)?
A: 2.63

Q: And the “glycan array binding signal (z-score)” value (GalNAc(b1-4)GlcNAc)?
A: -0.022

Q: What about the “glycan array binding signal (z-score)” value (Glc(a1-6)Glc(a1-6)Glc) of the same binder?
A: -0.527

Q: And the “glycan array binding signal (z-score)” value [2]?
A: -0.394

Q: And the “glycan array binding signal (z-score)” value [3]?
A: -0.252

Q: And the “glycan array binding signal (z-score)” value (GlcNAc(b1-3)Fuc)?
A: 3.03

Q: What about the “glycan array binding signal (z-score)” value [4] of the same binder?
A: 0.202

Q: What about the “glycan array binding signal (z-score)” value [5] of the same binder?
A: -0.047

Q: And the “glycan array binding signal (z-score)” value [6]?
A: -0.315

Q: And the “glycan array binding signal (z-score)” value [7]?
A: -0.253

Q: What about the “glycan array binding signal (z-score)” value (Man(a1-6)Man) of the same binder?
A: 3.05

Q: And the “glycan array binding signal (z-score)” value [8]?
A: 0.038

Q: And the “glycan array binding signal (z-score)” value [9]?
A: 15.7

Q: What about the “glycan array binding signal (z-score)” value [10] of the same binder?
A: -0.492

Q: What about the “glycan array binding signal (z-score)” value [11] of the same binder?
A: -0.212

Q: What about the “glycan array binding signal (z-score)” value [12] of the same binder?
A: -0.531

Q: What about the “glycan array binding signal (z-score)” value [13] of the same binder?
A: -0.045

Q: What about the “glycan array binding signal (z-score)” value [14] of the same binder?
A: 0.223

Q: And the “glycan array binding signal (z-score)” value [15]?
A: 0.03

Q: What about the “glycan array binding signal (z-score)” value [16] of the same binder?
A: -0.16

Q: What about the “glycan array binding signal (z-score)” value [17] of the same binder?
A: 2.65
